Laboratory results: PubChem BioAssay (NCI)
This is part of a sample that, as a whole, favours compounds with a hit. Of some 83,000 tested, about 20% had one in any assay.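 Single-dose data. Exposure time 48 hours. Values below 10 considered active.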 Unmarked numbers belong to inactive results. Active and inactive are the calls of the source.

System: MDA-MB-468 breast
Assay: NCI-60 one-dose screen, 48 h (100 = growth as untreated, 0 = no growth, -100 = all killed)
Details: 10 µM unless noted

Structure (SMILES) | growth
CC(C)c1ccc(-n2c(=S)[nH]c3sc4c(c3c2=O)CCC(=O)C4)cc1 | 58.6%
O=C(O)c1ccccc1Oc1cc(-c2ccco2)nc(OCCBr)n1 | 119%
COc1cc(CN(c2ccc(C)cc2)C2OC(=O)c3ccccc32)cc(OC)c1OC (stereo not given) | 25%
Fc1c[c-]c(-c2ccccn2)c(F)c1.[CH3-].[Pt+2].c1ccc(P(C[PH+](c2ccccc2)c2ccccc2)c2ccccc2)cc1 | -38.3% (active)
O=[N+]([O-])c1cc2ncccc2c2ncccc12 | 89%
CC(=O)NC1=C(C#N)C(c2ccccc2Cl)c2c(ccc3ccccc23)O1 (stereo not given) | 14%
Cc1ccc(-c2nc(SCc3nc4cc(Cl)c(Cl)cc4[nH]3)[nH]c(=O)c2C#N)cc1 | 116%
NC(=O)NCCCC(N)C(=O)O (stereo not given) | 107%
CC(C)(C)OC(=O)N[C@@H](Cc1ccccc1)C(=O)N(Cc1ccccc1)C1(C(=O)NCc2ccccc2)CCN(Cc2ccccc2)CC1 | 7.09% (active)
COc1cc(N2CCC(N3CCN(C)CC3)CC2)ccc1Nc1ncnc(Nc2ccccc2S(=O)(=O)C(C)C)n1 | 110%
CCCCCCCCCCCCCCCCCC1=NC(C)(C)CN1C(C)(C)CO | -100% (active)
CCN1C(=O)/C(=C/C=C/N(C)c2ccccc2)SC1=S | 89.1%
Cc1nn(-c2ccc(Cl)cc2)c2nc3c(nc12)c(=O)oc1ccccc13 | 125%
Cc1ccc(S(=O)(=O)NCCCNc2nccc(-c3c(-c4ccccc4)nc4sccn34)n2)cc1 | 53.8%
Nc1c(C(=O)Nc2ccccc2)sc2nc3c(cc12)CCCCCC3 | -25% (active)
Nc1ccc(/C=N/Nc2ccnc3c(O)cccc23)c2cccnc12 | 73.6%
COc1cc(/C=C2\CCCC3C2=Nc2ccccc2NC3c2cc(OC)c(OC)c(OC)c2)cc(OC)c1OC (stereo not given) | -6.85% (active)
O=c1c2c(=NCCN3CCCC3)cc3c(=O)n(CCCN4CCOCC4)c(=O)c4c(-c5ccc(CN6CCCC6)cc5)cc(c(O)n1CCCN1CCOCC1)c2c4-3 | -58.1% (active)

Structure (SMILES) | growth
Nc1nc(-c2ccnc(Cl)c2)nn1-c1nc2ccccc2s1 | 107%
CNC(=O)c1cc(Oc2ccc3nc(NC(=O)c4cccc(C(F)(F)F)c4)sc3c2)ccn1 | 106%
N=C(N)c1ccc(-c2ccc(-c3ccccc3)s2)cc1 | -39.2% (active)
O=C(Nc1ccc(CN2CCc3nc4cc(O)c(O)cc4cc32)cc1)c1ccc(Cl)c(Cl)c1 | 97.4%
O=C1C=CC2(NN=C(c3ccccc3)N2c2cccc(Cl)c2)C(Cl)=C1 (stereo not given) | 71.7%
C[C@H]1O[C@@H](O[C@H]2[C@@H](O)C[C@H](O[C@H]3[C@@H](O)C[C@H](O[C@H]4CC[C@]5(C)C6C[C@@H](O)[C@]7(C)[C@@H](C8=CC(=O)OC8)CC[C@]7(O)C6CC[C@@H]5C4)O[C@@H]3C)O[C@@H]2C)C[C@H](O)[C@@H]1O (stereo not given in full) | -61.7% (active)
Cc1ccc(NC(=S)N2CCOCC2)cc1C | 83.5%
COc1ccc(S(=O)(=O)N(Cc2ccc3c(n2)C=CC(C)(C)O3)C2CCC2)cc1OC | -8.27% (active)
COc1ccc(-c2cnc(-c3ccc(Cl)cc3)[nH]2)cc1OC | 84.7%
CCOC(=O)c1ccc(Nc2ccnc(SCC(=O)c3ccc(C#N)cc3)n2)cc1 | 48.1%
Cc1ccc2oc(=O)cc(/C(=C3/C=CC=N3)c3ccc[nH]3)c2c1 | 3.2% (active)
C=CCn1c(SCC(=O)Nc2cccc(C(=O)/C=C/c3ccc(Br)cc3)c2)nc2ccccc2c1=O | 99.6%
COc1ccc(-c2cc(-c3cc(OC)c(OC)c(OC)c3)c(C#N)c(N3CCOCC3)n2)cc1O | 76.7%
CCc1c2c(nc3ccc(OC(=O)NCc4ccc(B5OC(C)(C)C(C)(C)O5)cc4)cc13)-c1cc3c(c(=O)n1C2)COC(=O)[C@]3(O)CC | -33.9% (active)
CCN(CC)CCCNc1cccc2c(C)cc(OC)nc12 | 74.8%
Cc1cc(C)n(C(=O)CSc2nc3sc4c(c3c(=O)n2-c2ccccc2)CCCCC4)n1 | 111%
COC(=O)CC[C@@H](C)[C@H]1CC[C@H]2[C@@H]3CC[C@@H]4C[C@H](O)CC[C@]4(C)[C@H]3C[C@H](O)[C@]12C | 103%
